# Laboratory results reported in PubChem BioAssay (NCI).
# Compounds without any hit were thinned out: in the full panel of roughly 79,000, 15% have a hit. A number with no mark means an inactive call. The source made the active and inactive calls. Rule as the data show it: active = growth inhibition above about 70%; inactive = the rest.
# Assay: NCI Yeast Anticancer Drug Screen. Data for the CLN2oe strain (AID 163);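 also: 0% = growth of vehicle-only control cultures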
# Conditions: S. cerevisiae CLN2oe strain, at 11.0 µM, active compounds read high
# In short: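 Inhibition relative to vehicle-treated yeast is reported. Cells: strain with genetic alteration in cell-cycle control, grown with compound.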
row,Structure (SMILES),growth inhibition
1,O=CC=C(c1ccccc1)c1ccccc1,13%
2,FC(F)(F)c1nc2nc(Cl)c(Cl)nc2n1CCCN1CCOCC1,23%
3,BrCC[P+](c1ccccc1)(c1ccccc1)c1ccccc1,2%
4,N#CSc1ccc(S(N)(=O)=O)cc1,2%
5,O=[N+]([O-])c1ccc2nc3ccccc3cc2c1,5%
6,O=C(NC(Nc1ccc(F)c(Cl)c1)(C(F)(F)F)C(F)(F)F)C(C(F)(F)F)C(F)(F)F,92% (active)
7,O=C(/C=C\c1ccc(Cl)cc1Cl)c1cccs1,-17%
8,O=C(NCCCCNCCCNC(=O)c1cc(-c2ccccc2)nc2ccccc12)c1cc(-c2ccccc2)nc2ccccc12,-1%
9,NC(=NCc1ccccc1)N/N=C\c1ccnc2ccccc12,1%
10,CCCCN(CCCC)CCSc1ccc(Cl)cc1,-13%
11,COc1cc(C2C3=C(COC3=O)Oc3cc4c(cc32)OCO4)ccc1O (stereo not drawn),-1%
12,C#CCCCc1ccccc1,4%
13,CCc1ccc(NS(=O)(=O)c2ccccc2)c([N+](=O)[O-])c1,3%
14,COc1ccc(C2c3cc4c(cc3OC(C)(O)C2C)OCO4)c(OC)c1 (stereo not drawn),-2%
15,COC(=O)c1ccc(CCC2=CC(=O)C(Br)=CC2=O)cc1,10%
16,NNC(=O)CCc1ccc2ccc3ccccc3c2c1,-17%
17,Cn1c2ccccc2c(=O)c2cc(NC(=O)CCCCC(=O)Nc3ccc4c(c3)c(=O)c3ccccc3n4C)ccc21,-8%
18,CC(CC(C)(C)[N+](C)(C)C)[N+](C)(C)C (stereo not drawn),1%
19,CC1CCN(CCC(=O)c2ccc(Cl)cc2)CC1,36%
20,CCCCCCCCCCCCCCC(C(=O)[O-])[n+]1ccccc1 (stereo not drawn),3%

row,Structure (SMILES),growth inhibition
1,CNC1C(OC2C(OC3C(O)C(O)C(N=C(N)N)C(O)C3N=C(N)N)OC(C)C2(O)CO)OC(CO)C(O)C1O (stereo not drawn),-2%
2,O=C(O)c1ccccc1-c1ccccc1C(=O)Nc1ccc2c(c1)Cc1ccccc1-2,20%
3,O=[N+]([O-])c1cccc2nc3ccccc3c(NCCCN3CCOCC3)c12,92% (active)
4,C=CC(C)(O)CCC1C(=C)C(O)CC2C(C)(C)CCCC12C (stereo not drawn),-8%
5,CN1c2ccc(Cl)cc2C(=O)NC1c1ccc([N+](=O)[O-])s1 (stereo not drawn),-3%
6,[O-][n+]1c2ccc(O)cc2nc2ccc(Br)cc21,40%
7,O=C1c2ccccc2-c2nc3ccccc3nc21,-39%
8,CCCCN1C(=O)N(c2ccc(OCC)cc2)C2N(CCCC)C1C(C)(C)C2(C)C (stereo not drawn),-10%
9,CO[C@H]1C[C@](C)(O)Cc2cc3c(c(O)c21)C(=O)c1c(O)cc2c(c1C3=O)O[C@@H]1O[C@@]2(C)[C@H](O)[C@@H](N(C)C)[C@@H]1O,-8%
10,COc1cc2c(cc1[N+](=O)[O-])C(=O)C(Br)(Br)CCC2,55%
11,O=C1OC(CCl)CN1/N=C/c1ccc([N+](=O)[O-])o1 (stereo not drawn),-6%
12,CN(C)CCOc1ccc2c(c1)C/C(=C/c1ncc([N+](=O)[O-])n1C)C2=O,31%
13,CCCCCCCCCCCCCCCCCCN(C)CC(COP(=O)([O-])OCC[N+](C)(C)C)OC (stereo not drawn),96% (active)
14,CC(C)c1ccccc1NC(=O)/C(Cl)=C(\Cl)C(=O)O,5%
15,O=[N+]([O-])C(=C(Sc1ccccc1)Sc1ccccc1)C(Cl)=C(Cl)Cl,26%
16,C(=C\c1ccccc1)/COc1ccccc1C(N1CCOCC1)n1nc2ccccc2n1 (stereo not drawn),-10%
17,O=C1C(Nc2ccccc2)=C(Oc2ccccc2)C(=O)c2ccccc21,1%
18,CCN(CC)CCN1C(=O)c2cccc3cc(OC)cc(c23)C1=O,5%
19,CN(C)Cc1cc(N=Nc2ccc(Cl)cc2)cc(CN(C)C)c1O,26%

# Same assay, conditions: S. cerevisiae CLN2oe strain, at 33.0 µM, active compounds read high
row,Structure (SMILES),growth inhibition
1,O=CC=C(c1ccccc1)c1ccccc1,20%
2,FC(F)(F)c1nc2nc(Cl)c(Cl)nc2n1CCCN1CCOCC1,45%
3,BrCC[P+](c1ccccc1)(c1ccccc1)c1ccccc1,90% (active)
4,N#CSc1ccc(S(N)(=O)=O)cc1,29%
5,O=[N+]([O-])c1ccc2nc3ccccc3cc2c1,18%
6,O=C(NC(Nc1ccc(F)c(Cl)c1)(C(F)(F)F)C(F)(F)F)C(C(F)(F)F)C(F)(F)F,97% (active)
7,O=C(/C=C\c1ccc(Cl)cc1Cl)c1cccs1,-14%
8,O=C(NCCCCNCCCNC(=O)c1cc(-c2ccccc2)nc2ccccc12)c1cc(-c2ccccc2)nc2ccccc12,43%
9,NC(=NCc1ccccc1)N/N=C\c1ccnc2ccccc12,22%
10,CCCCN(CCCC)CCSc1ccc(Cl)cc1,-11%
11,COc1cc(C2C3=C(COC3=O)Oc3cc4c(cc32)OCO4)ccc1O (stereo not drawn),-2%
12,C#CCCCc1ccccc1,2%
13,CCc1ccc(NS(=O)(=O)c2ccccc2)c([N+](=O)[O-])c1,17%
14,COc1ccc(C2c3cc4c(cc3OC(C)(O)C2C)OCO4)c(OC)c1 (stereo not drawn),4%
15,COC(=O)c1ccc(CCC2=CC(=O)C(Br)=CC2=O)cc1,7%
16,NNC(=O)CCc1ccc2ccc3ccccc3c2c1,-3%
17,Cn1c2ccccc2c(=O)c2cc(NC(=O)CCCCC(=O)Nc3ccc4c(c3)c(=O)c3ccccc3n4C)ccc21,3%
18,CC(CC(C)(C)[N+](C)(C)C)[N+](C)(C)C (stereo not drawn),-6%
19,CC1CCN(CCC(=O)c2ccc(Cl)cc2)CC1,49%
20,CCCCCCCCCCCCCCC(C(=O)[O-])[n+]1ccccc1 (stereo not drawn),-2%

row,Structure (SMILES),growth inhibition
1,CNC1C(OC2C(OC3C(O)C(O)C(N=C(N)N)C(O)C3N=C(N)N)OC(C)C2(O)CO)OC(CO)C(O)C1O (stereo not drawn),16%
2,O=C(O)c1ccccc1-c1ccccc1C(=O)Nc1ccc2c(c1)Cc1ccccc1-2,64%
3,O=[N+]([O-])c1cccc2nc3ccccc3c(NCCCN3CCOCC3)c12,96% (active)
4,C=CC(C)(O)CCC1C(=C)C(O)CC2C(C)(C)CCCC12C (stereo not drawn),-16%
5,CN1c2ccc(Cl)cc2C(=O)NC1c1ccc([N+](=O)[O-])s1 (stereo not drawn),92% (active)
6,[O-][n+]1c2ccc(O)cc2nc2ccc(Br)cc21,54%
7,O=C1c2ccccc2-c2nc3ccccc3nc21,-9%
8,CCCCN1C(=O)N(c2ccc(OCC)cc2)C2N(CCCC)C1C(C)(C)C2(C)C (stereo not drawn),-10%
9,CO[C@H]1C[C@](C)(O)Cc2cc3c(c(O)c21)C(=O)c1c(O)cc2c(c1C3=O)O[C@@H]1O[C@@]2(C)[C@H](O)[C@@H](N(C)C)[C@@H]1O,-14%
10,COc1cc2c(cc1[N+](=O)[O-])C(=O)C(Br)(Br)CCC2,98% (active)
11,O=C1OC(CCl)CN1/N=C/c1ccc([N+](=O)[O-])o1 (stereo not drawn),-7%
12,CN(C)CCOc1ccc2c(c1)C/C(=C/c1ncc([N+](=O)[O-])n1C)C2=O,27%
13,CCCCCCCCCCCCCCCCCCN(C)CC(COP(=O)([O-])OCC[N+](C)(C)C)OC (stereo not drawn),98% (active)
14,CC(C)c1ccccc1NC(=O)/C(Cl)=C(\Cl)C(=O)O,2%
15,O=[N+]([O-])C(=C(Sc1ccccc1)Sc1ccccc1)C(Cl)=C(Cl)Cl,37%
16,C(=C\c1ccccc1)/COc1ccccc1C(N1CCOCC1)n1nc2ccccc2n1 (stereo not drawn),11%
17,O=C1C(Nc2ccccc2)=C(Oc2ccccc2)C(=O)c2ccccc21,-1%
18,CCN(CC)CCN1C(=O)c2cccc3cc(OC)cc(c23)C1=O,7%
19,CN(C)Cc1cc(N=Nc2ccc(Cl)cc2)cc(CN(C)C)c1O,26%
